Several values for one entry are separate records, joined by “and”; a condition that tells them apart may be missing. Identical values can stand only once. Hit rate of the full screen: of about 5,500 compounds, about 2,000 (36%) were called active. About 18% were inconclusive and are not listed. Cut-off read from the data, not from the text of the source: active = normalized growth mostly below about 0.91 (no sharp cut-off); inconclusive = no clear call, values can overlap the other calls; inactive = mostly above about 0.92. The list shows a part of the results.
Assay: chemical genetic growth profiling, strain panel (AID 1159580);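 note: tested at 20 µM; growth read once vehicle control cultures reached saturation at 30 °C; 1 = growth at the plate median or of vehicle wells; lower values mean less growth of the strain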
Settings: S. cerevisiae deletion strains, growth OD

Measured: normalized growth

CC1(C)OC(=O)NC1=O
inactive: locus YAL021C, strain ccr4, stronger effect = lower value 0.996 | locus YAL026C, strain drs2, stronger effect = lower value 0.976 | locus YAL030W, strain snc1, stronger effect = lower value 1.01 | locus YBL061C, strain skt5, stronger effect = lower value 1.02 | locus YBR009C, strain hhf1, stronger effect = lower value 1 | locus YBR021W, strain FUR4, stronger effect = lower value 0.996 | locus YBR023C, strain chs3, stronger effect = lower value 1.01 | locus YBR171W, strain sec66, stronger effect = lower value 1.01 | locus YBR229C, strain ROT2, stronger effect = lower value 0.984 | locus YBR231C, strain swc5, stronger effect = lower value 1.04 | locus YBR279W, strain paf1, stronger effect = lower value 1.01 | locus YCL011C, strain gbp2, stronger effect = lower value 1 | locus YCL016C, strain dcc1, stronger effect = lower value 1 | locus YCL029C, strain bik1, stronger effect = lower value 0.969 | locus YCL069W, strain vba3, stronger effect = lower value 1 | locus YCR088W, strain abp1, stronger effect = lower value 0.994 | locus YDL005C, strain med2, stronger effect = lower value 0.997 | locus YDL035C, strain GPR1, stronger effect = lower value 1.04 | locus YDL040C, strain nat1, stronger effect = lower value 1.01 | locus YDL074C, strain BRE1, stronger effect = lower value 0.986 | locus YDL101C, strain DUN1, stronger effect = lower value 0.981 | locus YDL134C, strain PPH21, stronger effect = lower value 1.02 | locus YDL185W, strain tfp1, stronger effect = lower value 0.979 | locus YDL192W, strain arf1, stronger effect = lower value 0.985 | locus YDR001C, strain nth1, stronger effect = lower value 0.992 | locus YDR069C, strain doa4, stronger effect = lower value 1.03 | locus YDR101C, strain arx1, stronger effect = lower value 1 | locus YDR137W, strain rgp1, stronger effect = lower value 1 | locus YDR159W, strain sac3, stronger effect = lower value 0.983 | locus YDR162C, strain NBP2, stronger effect = lower value 1.01 | locus YDR195W, strain ref2 1.01 | locus YDR297W, strain sur2, stronger effect = lower value 1.02 | locus YDR318W, strain mcm21, stronger effect = lower value 0.98 | locus YDR334W, strain swr1, stronger effect = lower value 0.993 | locus YDR335W, strain msn5, stronger effect = lower value 1.02 | locus YDR388W, stronger effect = lower value 0.98 | locus YDR392W, strain spt3, stronger effect = lower value 0.944 | locus YDR502C, strain sam2, stronger effect = lower value 0.994 | locus YEL003W, strain gim4, stronger effect = lower value 1 | locus YEL037C, strain rad23, stronger effect = lower value 0.992 | locus YEL061C, strain CIN8 (second series), stronger effect = lower value 0.991 | locus YEL061C, strain CIN8, stronger effect = lower value 0.991 | locus YER015W, strain faa2, stronger effect = lower value 1.01 | locus YER016W, strain bim1, stronger effect = lower value 1.01 | locus YER110C, stronger effect = lower value 0.965 | locus YER111C, strain swi4, stronger effect = lower value 0.993 | locus YER155C, strain BEM2 (second series), stronger effect = lower value 0.972 | locus YER155C, strain BEM2, stronger effect = lower value 0.994 | locus YER167W, strain BCK2, stronger effect = lower value 0.997 | locus YFR010W, strain ubp6, stronger effect = lower value 1.03 | locus YGL078C, strain dbp3, stronger effect = lower value 0.975 | locus YGL086W, strain mad1, stronger effect = lower value 1 | locus YGL167C, strain pmr1, stronger effect = lower value 1.01 | locus YGL173C, strain kem1, stronger effect = lower value 1.04 | locus YGL227W, strain vid30, stronger effect = lower value 0.968 | locus YGL240W, strain doc1, stronger effect = lower value 1.02 | locus YGL248W, strain PDE1, stronger effect = lower value 0.985 | locus YGL253W, strain hxk2, stronger effect = lower value 1.01 | locus YGR078C, strain PAC10, stronger effect = lower value 0.992 | locus YGR135W, strain pre9, stronger effect = lower value 0.958 | locus YGR252W, strain gcn5, stronger effect = lower value 0.969 | locus YHR013C, strain ard1, stronger effect = lower value 1.01 | locus YHR027C, strain rpn1, stronger effect = lower value 1.01 | locus YHR030C, strain SLT2, stronger effect = lower value 0.994 and 1.03 | locus YHR079C, strain IRE1 (second series), stronger effect = lower value 0.983 | locus YHR079C, strain IRE1, stronger effect = lower value 1.02 | locus YHR094C, strain hxt1, stronger effect = lower value 0.972 | locus YHR129C, strain ARP1, stronger effect = lower value 0.998 | locus YHR142W, strain chs7, stronger effect = lower value 1 | locus YHR200W, strain rpn10, stronger effect = lower value 0.981 | locus YIL066C, strain RNR3, stronger effect = lower value 0.993 | locus YIL073C, strain SPO22, stronger effect = lower value 0.952 | locus YIL125W, strain kgd1, stronger effect = lower value 0.988 | locus YIR030C, strain dcg1, stronger effect = lower value 0.972 | locus YJL092W, strain hpr5, stronger effect = lower value 0.989 | locus YJL095W, strain BCK1 (second series), stronger effect = lower value 1.01 | locus YJL095W, strain BCK1, stronger effect = lower value 0.981 and 0.994 | locus YJL115W, strain asf1, stronger effect = lower value 0.992 | locus YJL129C, strain trk1, stronger effect = lower value 0.94 | locus YJL134W, strain LCB3, stronger effect = lower value 0.992 | locus YJL154C, strain vps35, stronger effect = lower value 0.995 | locus YJL164C, strain tpk1, stronger effect = lower value 0.994 | locus YJL166W, strain qcr8, stronger effect = lower value 1.03 | locus YJL168C, strain set2, stronger effect = lower value 0.974 | locus YJL187C, strain SWE1 (second series), stronger effect = lower value 0.98 | locus YJL187C, strain SWE1, stronger effect = lower value 1.02 | locus YJR043C, strain POL32, stronger effect = lower value 1.03 | locus YJR066W, strain TOR1, stronger effect = lower value 0.957
